Reference: PubChem BioAssay (EPA / NIEHS)
Records with an inconclusive call do not appear. The source made the active and inactive calls. Rule for the calls, unless noted: active = hit-call score of the fitted dose curve at least 0.9, where 1 is the maximum; inconclusive = response in the unintended direction; inactive = score below 0.9.

Legend:
[1] = biological target: rat Serotonin Transporter (SERT), Slc6a4 (gene 25553) (UniProt P31652); experiment: NVS_TR_rSERT: NovaScreen (NVS) Transporter Assay for rat Serotonin Transporter (SERT) (AID 2283375)
Chain of rat Serotonin Transporter (SERT), Slc6a4 (gene 25553) (P31652 whole entry, looked up): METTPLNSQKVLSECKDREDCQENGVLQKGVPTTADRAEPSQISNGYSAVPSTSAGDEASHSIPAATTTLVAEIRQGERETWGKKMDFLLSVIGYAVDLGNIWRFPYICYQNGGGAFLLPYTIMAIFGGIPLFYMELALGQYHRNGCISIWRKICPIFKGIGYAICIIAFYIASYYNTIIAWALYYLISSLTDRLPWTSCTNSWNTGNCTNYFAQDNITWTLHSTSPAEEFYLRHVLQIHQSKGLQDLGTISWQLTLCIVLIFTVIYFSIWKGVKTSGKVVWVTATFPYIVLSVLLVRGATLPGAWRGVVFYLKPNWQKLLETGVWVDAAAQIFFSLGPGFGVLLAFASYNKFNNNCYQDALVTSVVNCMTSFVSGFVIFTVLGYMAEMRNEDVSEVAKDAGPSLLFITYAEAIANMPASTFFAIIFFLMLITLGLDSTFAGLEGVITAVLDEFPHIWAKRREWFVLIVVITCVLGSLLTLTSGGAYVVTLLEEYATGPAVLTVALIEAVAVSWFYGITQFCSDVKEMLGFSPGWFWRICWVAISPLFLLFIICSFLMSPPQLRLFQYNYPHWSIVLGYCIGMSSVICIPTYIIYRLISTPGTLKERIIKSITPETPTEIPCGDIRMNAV
Outline: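 Rat forebrain membranes; radioligand displacement at SERT read by filter-based scintillation counting, 1 h after dosing. Screened in duplicate at 25 uM, actives then run in concentration series; loss of signal versus DMSO baseline.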

[2] = biological target: human Norepinephrine Transporter (NET), SLC6A2 (gene 6530) (UniProt P23975); experiment: NVS_TR_hNET: NovaScreen (NVS) Transporter Assay for human Norepinephrine Transporter (NET) (AID 2283377);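 note: cell-free membrane protein extracted from CHO cells expressing human NET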;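 for AC50: displacement of radioligand from human NET seen as loss of scintillation signal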
Chain of human Norepinephrine Transporter (NET), SLC6A2 (gene 6530) (P23975 whole entry, looked up): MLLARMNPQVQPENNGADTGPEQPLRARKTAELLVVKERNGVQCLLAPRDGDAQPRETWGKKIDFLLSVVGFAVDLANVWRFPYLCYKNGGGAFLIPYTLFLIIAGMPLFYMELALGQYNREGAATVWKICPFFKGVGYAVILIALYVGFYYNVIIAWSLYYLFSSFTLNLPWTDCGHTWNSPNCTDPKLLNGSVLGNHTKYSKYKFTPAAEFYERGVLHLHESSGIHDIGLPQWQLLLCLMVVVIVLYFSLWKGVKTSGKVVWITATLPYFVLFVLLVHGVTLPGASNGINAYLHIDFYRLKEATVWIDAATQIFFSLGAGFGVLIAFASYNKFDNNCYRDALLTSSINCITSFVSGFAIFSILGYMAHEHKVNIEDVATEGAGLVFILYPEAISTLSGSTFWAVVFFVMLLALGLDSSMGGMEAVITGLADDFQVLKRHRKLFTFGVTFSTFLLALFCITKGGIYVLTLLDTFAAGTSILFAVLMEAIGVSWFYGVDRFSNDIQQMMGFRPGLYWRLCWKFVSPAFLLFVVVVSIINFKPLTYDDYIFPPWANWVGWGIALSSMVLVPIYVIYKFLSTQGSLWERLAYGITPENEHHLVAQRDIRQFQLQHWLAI
Outline: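 Single-concentration duplicate screen at 25 uM, then concentration-response for actives; displacement of specific radioligand from human NET in CHO membrane extracts, filter-based scintillation detection at 1 h relative to DMSO.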

[3] = biological target: human Dopamine Transporter (DAT), SLC6A3 (gene 6531) (UniProt Q01959); experiment: NVS_TR_hDAT: NovaScreen (NVS) Transporter Assay for human Dopamine Transporter (DAT) (AID 2283374);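 note: activity means loss of bound radioligand signal relative to DMSO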
Chain of human Dopamine Transporter (DAT), SLC6A3 (gene 6531) (Q01959 whole entry, looked up): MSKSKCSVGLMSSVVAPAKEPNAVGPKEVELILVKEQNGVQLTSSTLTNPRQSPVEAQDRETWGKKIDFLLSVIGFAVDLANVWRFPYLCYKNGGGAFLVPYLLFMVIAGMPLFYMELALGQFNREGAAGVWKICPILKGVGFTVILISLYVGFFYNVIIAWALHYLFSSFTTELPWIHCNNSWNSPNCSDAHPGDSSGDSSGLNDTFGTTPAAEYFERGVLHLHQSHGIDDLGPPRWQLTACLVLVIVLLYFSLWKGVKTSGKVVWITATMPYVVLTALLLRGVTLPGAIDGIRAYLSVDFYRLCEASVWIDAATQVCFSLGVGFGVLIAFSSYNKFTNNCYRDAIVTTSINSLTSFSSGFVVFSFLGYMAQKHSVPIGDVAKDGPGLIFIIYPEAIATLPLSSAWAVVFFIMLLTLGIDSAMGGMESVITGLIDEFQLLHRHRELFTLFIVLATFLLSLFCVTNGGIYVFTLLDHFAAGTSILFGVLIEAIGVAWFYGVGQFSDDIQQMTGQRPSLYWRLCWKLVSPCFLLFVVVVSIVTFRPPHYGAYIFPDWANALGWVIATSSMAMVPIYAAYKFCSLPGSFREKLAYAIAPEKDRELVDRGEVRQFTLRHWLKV
Outline: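 Duplicate single-point screening at 25 uM preceded concentration-series follow-up of actives. Binding was measured by competitive displacement of a radioligand from DAT protein, filter-counted by scintillation 1 h after dosing. Decrease relative to DMSO taken as activity.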

[4] = system: rat Norepinephrine Transporter (NET), gene 83511; experiment: NVS_TR_rNET: NovaScreen (NVS) Transporter Assay for rat Norepinephrine Transporter (NET) (AID 2283373)
Experimental: NVS_TR_rNET is a biochemical, single-readout assay that uses extracted gene-proteins from Rat forebrain membranes in a tissue-based cell-free assay. Measurements were taken 1 hour after chemical dosing in a 48-well plate.NVS_TR_rNET is one of one assay component(s) measured or calculated from the NVS_TR_rNET assay. It is designed to make measurements of radioligand binding, a form of binding reporter, as detected with scintillation counting signals by Filter-based radiodetection technology.Data from the assay component NVS_TR_rNET was analyzed into 1 assay endpoint. This assay endpoint, NVS_TR_rNET, was analyzed in the positive analysis fitting direction relative to DMSO as the negative control and baseline of activity. Using a type of binding reporter, loss-of-signal activity can be used to understand changes in the binding as they relate to the gene Slc6a2. Furthermore, this assay endpoint can be referred to as a primary readout, because the performed assay has only produced 1 assay endpoint. To generalize the intended target to other relatable targets, this assay endpoint is annotated to the transporter intended target family, where the subfamily is neurotransmitter transporter.
Binding assays used specific radioligands (tritiated, iodinated) with non-radioactive competitive displacement ligands in agonist or antagonist protocols (as indicated) and various reference compounds and inhibitors to titrate specific binding to receptors and transporters. Most enzyme assays (CYPs, kinases, phosphatases, proteases, HDACs) used recombinant protein and specific substrates (fluorescence mostly, some colorimetric and radioactive) and inhibitors, followed by a biochemical separation of substrate and product. All assays for the biochemical HTS were initially run in duplicate at a single concentration (10 uM for CYP450 assays and 25 uM for all others). […] Each assay was run with positive and negative controls, and concurrent controls on every plate. […]

[5] = biological target: Estrogen receptor (Homo sapiens) (UniProt P03372); experiment: OT_ERa_GFPERaERE_0480: Odyssey Thera (OT) 8-hour HeLa Transcription Induction Assay for Estrogen Receptor (AID 2283381; active = hit-call score of the fitted dose curve at least 0.9, where 1 is the maximum; inactive = score below 0.9)
Chain of Estrogen receptor (Homo sapiens) (P03372 whole entry, looked up): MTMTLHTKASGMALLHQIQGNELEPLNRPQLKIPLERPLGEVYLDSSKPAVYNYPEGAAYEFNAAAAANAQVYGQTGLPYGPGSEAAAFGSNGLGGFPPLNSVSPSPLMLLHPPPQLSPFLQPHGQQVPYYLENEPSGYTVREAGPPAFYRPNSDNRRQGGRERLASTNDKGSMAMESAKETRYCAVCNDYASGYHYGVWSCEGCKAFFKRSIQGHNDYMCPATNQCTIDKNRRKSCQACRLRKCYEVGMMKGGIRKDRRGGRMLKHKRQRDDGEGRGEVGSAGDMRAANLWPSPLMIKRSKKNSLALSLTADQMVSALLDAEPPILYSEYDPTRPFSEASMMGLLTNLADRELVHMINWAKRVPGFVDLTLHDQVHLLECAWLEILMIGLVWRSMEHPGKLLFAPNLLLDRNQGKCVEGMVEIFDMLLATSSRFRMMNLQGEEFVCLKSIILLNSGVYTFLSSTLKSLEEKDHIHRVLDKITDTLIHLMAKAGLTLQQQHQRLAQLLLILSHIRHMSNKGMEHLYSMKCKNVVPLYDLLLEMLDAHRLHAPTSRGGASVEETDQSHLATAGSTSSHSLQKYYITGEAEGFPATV
Outline: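 GFP-ERE reporter, HeLa, 8 h exposure. Readout: fluorescence microscopy, high-content image analysis. Fit direction positive vs DMSO negative control.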

[6] = biological target: Estrogen receptor (Homo sapiens) (UniProt P03372); experiment: OT_ERa_GFPERaERE_0120: Odyssey Thera (OT) 2-hour HeLa Transcription Induction Assay for Estrogen Receptor (AID 2283382)
Outline: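 Fluorescence microscopy read-out: inducible fluorescent protein reporter in HeLa cells, imaged 2 h post-dose. Signal increase over DMSO negative control fitted as single primary endpoint via high content image analysis.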

[7] = biological target: Estrogen receptor beta (Homo sapiens) (UniProt Q92731); experiment: OT_ER_ERbERb_1440: Odyssey Thera (OT) 24-hour HEK293T Protein-Complementation Assay for Estrogen Receptor-beta/-beta Homodimer (AID 2283380);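 note: fluorescence gain from ER beta LBD homodimer complementation read by laser scanning cytometry; scored as signal increase over DMSO baseline for both agonists and antagonists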
Chain of Estrogen receptor beta (Homo sapiens) (Q92731 whole entry, looked up, the tested form may be a part): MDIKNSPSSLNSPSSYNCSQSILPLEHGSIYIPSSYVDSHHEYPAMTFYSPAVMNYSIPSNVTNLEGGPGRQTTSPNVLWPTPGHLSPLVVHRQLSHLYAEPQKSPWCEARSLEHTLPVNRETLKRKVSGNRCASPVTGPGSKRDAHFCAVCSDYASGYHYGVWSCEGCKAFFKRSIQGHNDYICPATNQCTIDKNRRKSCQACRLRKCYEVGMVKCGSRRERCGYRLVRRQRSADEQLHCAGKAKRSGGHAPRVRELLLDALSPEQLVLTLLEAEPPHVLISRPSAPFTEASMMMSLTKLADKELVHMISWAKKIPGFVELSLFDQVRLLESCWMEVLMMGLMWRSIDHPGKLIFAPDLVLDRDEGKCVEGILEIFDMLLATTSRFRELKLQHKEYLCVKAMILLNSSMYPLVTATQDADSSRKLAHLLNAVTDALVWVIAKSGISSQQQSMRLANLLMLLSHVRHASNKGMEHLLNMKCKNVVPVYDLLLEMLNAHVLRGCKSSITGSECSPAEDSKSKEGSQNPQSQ
Outline: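 Fluorescence increase, nuclear for agonists or whole-cell for antagonists, relative to DMSO vehicle, quantified by laser scanning cytometer after fixation and Draq5 staining. Readout from 24 h treatment of HEK293T cells carrying complementation-paired ER beta LBD (aa 310-547).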

[8] = biological target: mouse Estrogen Receptor alpha (Era), Esr1 (gene 13982) (UniProt P19785); experiment: NVS_NR_mERa: NovaScreen (NVS) Nuclear Receptor Binding Assay for mouse Estrogen Receptor alpha (Era) (AID 2283378);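 note: hit means loss of bound radioligand signal relative to DMSO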
Chain of mouse Estrogen Receptor alpha (Era), Esr1 (gene 13982) (P19785 whole entry, looked up): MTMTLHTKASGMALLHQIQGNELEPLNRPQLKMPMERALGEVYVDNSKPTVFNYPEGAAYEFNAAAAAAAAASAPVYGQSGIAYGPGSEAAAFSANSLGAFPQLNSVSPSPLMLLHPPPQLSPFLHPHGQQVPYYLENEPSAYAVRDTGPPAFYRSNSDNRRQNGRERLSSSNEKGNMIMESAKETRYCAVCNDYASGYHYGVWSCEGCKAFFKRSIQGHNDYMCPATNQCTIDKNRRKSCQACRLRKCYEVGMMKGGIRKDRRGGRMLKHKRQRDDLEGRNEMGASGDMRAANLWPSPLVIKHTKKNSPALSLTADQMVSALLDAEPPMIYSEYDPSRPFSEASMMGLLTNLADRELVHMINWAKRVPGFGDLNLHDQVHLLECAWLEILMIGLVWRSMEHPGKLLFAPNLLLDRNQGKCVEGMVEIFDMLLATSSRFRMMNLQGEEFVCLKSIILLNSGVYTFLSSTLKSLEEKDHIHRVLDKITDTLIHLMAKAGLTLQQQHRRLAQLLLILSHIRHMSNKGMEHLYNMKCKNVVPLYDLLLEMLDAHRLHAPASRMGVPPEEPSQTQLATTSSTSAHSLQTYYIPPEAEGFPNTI
Outline: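 Cell-free radioligand competitive displacement binding, read by filter-based scintillation counting 18 h after dosing. Primary screen run in duplicate at 25 uM, actives retested in concentration series; loss of signal versus DMSO.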

[9] = biological target: Agonist Androgen Response Element (ARE), AR (gene 367) (UniProt P10275); experiment: OT_AR_ARELUC_AG_1440: Odyssey Thera (OT) 24-hour CHO-K1 Luciferase Assay for Agonist Androgen Response Element (ARE) (AID 2283379)
Chain of Agonist Androgen Response Element (ARE), AR (gene 367) (P10275 whole entry, looked up): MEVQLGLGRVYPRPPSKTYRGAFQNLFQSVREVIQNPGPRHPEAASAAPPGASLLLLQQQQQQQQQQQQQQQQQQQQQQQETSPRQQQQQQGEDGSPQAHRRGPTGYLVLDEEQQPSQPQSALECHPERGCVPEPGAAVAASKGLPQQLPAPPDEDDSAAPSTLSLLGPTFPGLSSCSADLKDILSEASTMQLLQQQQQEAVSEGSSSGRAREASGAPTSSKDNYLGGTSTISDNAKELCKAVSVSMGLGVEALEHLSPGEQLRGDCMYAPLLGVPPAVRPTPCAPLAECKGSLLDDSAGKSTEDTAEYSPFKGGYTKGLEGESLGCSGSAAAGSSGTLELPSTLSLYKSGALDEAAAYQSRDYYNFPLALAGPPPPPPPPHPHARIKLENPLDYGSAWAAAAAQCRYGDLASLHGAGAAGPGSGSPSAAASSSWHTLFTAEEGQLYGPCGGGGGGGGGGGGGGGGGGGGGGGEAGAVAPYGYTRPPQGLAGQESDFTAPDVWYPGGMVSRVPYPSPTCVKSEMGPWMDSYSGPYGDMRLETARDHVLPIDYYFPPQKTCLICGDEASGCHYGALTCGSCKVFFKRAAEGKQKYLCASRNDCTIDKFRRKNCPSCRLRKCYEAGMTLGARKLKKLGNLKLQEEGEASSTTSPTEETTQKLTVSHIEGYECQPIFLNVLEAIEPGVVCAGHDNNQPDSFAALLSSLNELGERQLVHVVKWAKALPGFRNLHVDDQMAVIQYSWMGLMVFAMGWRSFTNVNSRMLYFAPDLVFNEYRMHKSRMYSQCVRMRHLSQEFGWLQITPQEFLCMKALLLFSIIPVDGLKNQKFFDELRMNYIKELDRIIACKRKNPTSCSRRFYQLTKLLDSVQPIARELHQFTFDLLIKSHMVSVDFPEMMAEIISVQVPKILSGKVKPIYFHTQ
Outline: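 Readout: luciferase bioluminescence from CHO-K1 ARE-luc cells, measured 24 h post-dosing; agonism = increased mean luminescence vs DMSO controls, fitted in positive direction.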

[10] = biological target: Bile acid receptor (Homo sapiens) (UniProt Q96RI1); experiment: OT_FXR_FXRSRC1_0480: Odyssey Thera (OT) 8-hour HEK293T Protein-Complementation Assay for Farnesoid X receptor/SRC-1 Co-activator (AID 2283383)
Chain of Bile acid receptor (Homo sapiens) (Q96RI1 whole entry, looked up, the tested form may be a part): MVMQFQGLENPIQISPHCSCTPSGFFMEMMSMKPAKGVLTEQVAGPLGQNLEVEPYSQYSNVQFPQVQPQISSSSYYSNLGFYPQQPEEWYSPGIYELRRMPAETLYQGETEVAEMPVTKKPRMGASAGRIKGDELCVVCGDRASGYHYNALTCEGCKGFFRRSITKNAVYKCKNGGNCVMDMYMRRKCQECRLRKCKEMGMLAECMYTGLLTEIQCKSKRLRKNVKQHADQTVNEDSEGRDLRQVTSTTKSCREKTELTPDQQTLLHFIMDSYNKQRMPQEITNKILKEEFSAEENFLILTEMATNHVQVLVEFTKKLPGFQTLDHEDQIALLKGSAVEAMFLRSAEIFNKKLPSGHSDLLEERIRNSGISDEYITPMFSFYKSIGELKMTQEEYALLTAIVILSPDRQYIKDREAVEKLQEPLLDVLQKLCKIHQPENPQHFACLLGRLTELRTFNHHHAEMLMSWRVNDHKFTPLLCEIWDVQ
Outline: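 Fluorescence intensity read-out, 8 h post-dose, HEK293T protein-fragment complementation; FXR bait and SRC-1 prey each linked to reporter fragments. Activity scored as signal increase over DMSO negative control.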

## O=C1OC2(c3ccccc31)c1cc(I)c(O)c(I)c1Oc1c2cc(I)c(O)c1I
[1]
  AC50: 0.953 µM (active)
[2]
  AC50: 0.566 µM (active)

## c1ccc2c(c1)CCC2
[2]
  outcome: inactive

## CCOC(OCC)C(=O)c1ccccc1
[3]
  AC50: 7 µM (active)

## N=C(N)c1ccc(OCCCCCOc2ccc(C(=N)N)cc2)cc1
[4]
  outcome: inactive
[3]
  AC50: 4.11 µM (active)
[2]
  AC50: 0.725 µM (active)
[5]
  outcome: inactive
[6]
  outcome: inactive

## CCCCCCCCCCCCCCC
[2]
  outcome: inactive
[7]
  outcome: inactive

## C[C@]12CC[C@@H]3c4ccc(O)cc4CC[C@H]3[C@@H]1CC[C@@H]2OC(=O)CCC1CCCC1
[8]
  AC50: 0.0452 µM (active)

## O=C(c1ccccc1)c1ccccc1
[3]
  outcome: inactive
[9]
  outcome: inactive
[10]
  outcome: inactive

## C=Cc1ccc(O)c(OC)c1
[2]
  AC50: 19.1 µM (active)

## CCCCCCCCCCCCCC[n+]1ccccc1
[8]
  outcome: inactive

## CN(C)CCOC(c1ccccc1)c1ccccc1
[4]
  AC50: 2.98 µM (active)
[1]
  AC50: 12.6 µM (active)
[9]
  outcome: inactive
[7]
  outcome: inactive
[5]
  outcome: inactive
[6]
  outcome: inactive

## CC(O)COc1ccccc1 (configuration not stated)
[2]
  outcome: inactive
[9]
  outcome: inactive
[7]
  outcome: inactive

## CN(Cc1cnc2nc(N)nc(N)c2n1)c1ccc(C(=O)N[C@@H](CCC(=O)O)C(=O)O)cc1
[3]
  AC50: 6.69 µM (active)
[2]
  outcome: inactive
[8]
  outcome: inactive
[9]
  outcome: inactive
[7]
  outcome: inactive
[5]
  outcome: inactive
[6]
  outcome: inactive
[10]
  outcome: inactive

## O=C(CCCN1CCC(O)(c2ccc(Cl)cc2)CC1)c1ccc(F)cc1
[4]
  outcome: inactive
[7]
  outcome: inactive
[10]
  outcome: inactive

## Clc1ccc2c(Cl)ccnc2c1
[2]
  AC50: 25 µM (active)

## CCCCN(C)C
[3]
  outcome: inactive

## Oc1cccc2c(O)cccc12
[3]
  AC50: 25 µM (active)
[2]
  outcome: inactive

## CCCCCCOC(=O)c1ccc(O)cc1
[8]
  AC50: 3.82 µM (active)
